The full list was thinned out, with hits kept by preference.
GBA activity up = enhancers of human beta-glucosidase activity in Gaucher fibroblasts | P04062 | L444P Gaucher fibroblasts, 4-MU-glucoside fluorescence, 3 days | activation, % at 10 µM | 30,000 tested, 0.44% active; in the data active = activation above about 65%;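 also: 0% = vehicle wells and 100% = positive control wells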
Target sequence (P04062 whole entry L483P): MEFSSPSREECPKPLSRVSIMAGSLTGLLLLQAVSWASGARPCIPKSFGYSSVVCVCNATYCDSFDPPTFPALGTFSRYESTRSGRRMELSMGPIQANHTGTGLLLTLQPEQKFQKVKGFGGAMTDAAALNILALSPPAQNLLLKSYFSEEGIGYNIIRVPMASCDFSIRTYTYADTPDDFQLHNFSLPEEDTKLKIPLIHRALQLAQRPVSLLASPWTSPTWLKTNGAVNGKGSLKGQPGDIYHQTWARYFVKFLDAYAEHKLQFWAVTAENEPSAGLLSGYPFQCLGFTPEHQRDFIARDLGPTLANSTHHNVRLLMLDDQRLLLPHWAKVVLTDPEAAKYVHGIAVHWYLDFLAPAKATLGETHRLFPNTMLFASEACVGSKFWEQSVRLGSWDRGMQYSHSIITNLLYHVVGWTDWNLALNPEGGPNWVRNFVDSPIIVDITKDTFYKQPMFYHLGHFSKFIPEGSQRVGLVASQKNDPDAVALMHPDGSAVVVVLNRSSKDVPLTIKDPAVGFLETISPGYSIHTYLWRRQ
The depositor's hits bear a star.

SMILES	GBA activity up
C#CCN(C)C(C)Cc1ccccc1 (stereo unspecified)	-26.6
O=C1CC(=O)N(c2ccc3c(c2)OCO3)C(=O)N1	81.0*
O=C(CCN1C(=O)COc2ccccc21)N1CCC2(CC1)OCCO2	2.6
NCC1(CC(=O)O)CCCCC1	-31.5
CCC(=NCCCN(C)C)c1c(O)n(-c2ccc(OC)cc2)c(=O)[nH]c1=O	-12.0
Cn1c(=O)cc(SCC(=O)N2CCC3(CC2)OCCO3)c2ccc(Cl)cc21	25.9
CN(C(=O)c1ccco1)C1(c2ccccc2Cl)CCCCC1=O (stereo unspecified)	-6.1
O=c1cccc2n1CC1CC2CN(Cc2cccc(Cl)c2Cl)C1 (stereo unspecified)	404.3*
Cc1cccnc1-n1c(CN2C(=O)c3ccccc3C2=O)nc2ccccc2c1=O	-8.5
C=CCn1c(O)c(C(C)=NCCN2CCOCC2)c(=O)[nH]c1=O	-29.2
